Assay outcomes (PubChem BioAssay)
The entries come from a sample that favours hits as a whole.
VACV E9 pol inh = vaccinia E9 polymerase processive synthesis inhibitors, primary screen, biochemical, absorbance | AID 493162, 2011 | in vitro processive DNA synthesis, absorbance read-out; active compounds read low | 0.94% of 46,000 active | normalized absorbance, % (no concentration beside the values) | Vaccinia virus DNA polymerase (E9) processive complex; in the data active means normalized absorbance mostly below about 85%, no sharp cut-off; inactive means mostly above about 86%
Numbers stand for hits; 0 = inactive; ! = repeats disagree.

SMILES	VACV E9 pol inh
CSCCC(C(=O)O)N1C(=O)/C(=C/c2ccc(O)cc2)SC1=S (stereo not drawn)	0
O=C(NCN1CCN(Cc2ccccc2)CC1)c1ccccc1	0
NC12CC3CC(C1)CC(C(=O)O)(C3)C2	0
CCc1ccc(NC(=O)C(C)OC(=O)c2cccc(N(C)C)c2)cc1 (stereo not drawn)	0
O=C(Nc1cccc(C(F)(F)F)c1)C1CCC(Cn2c(=O)[nH]c3ccsc3c2=O)CC1 (stereo not drawn)	0
COc1ccc2c(c1)c(OC)[n+](C)c1c3cc4c(cc3ccc21)OCO4	77
COC(=O)C(N=Cc1ccccc1)c1ccccc1 (stereo not drawn)	0
CC(C)OC(=O)CSc1ncnc2scc(-c3ccccc3)c12	0
C=CCn1c2ccccc2c2nnc(SCc3ccccc3C)nc21	0
O=S(=O)(/C=C/c1ccccc1)NC12CC3CC(CC(C3)C1)C2	0
CCS(=O)(=O)N1CCN=C1SCc1ccc(Cl)cc1Cl	20.8
COc1cc2cc(C)nc(C)c2cc1OC	68.0
Cc1ccc2c(=O)c(CN3CCCC3)c(C)[nH]c2c1C	0
COc1ccc2c(C)cc(SCC(=O)Nc3ccccc3)nc2c1	0
Cc1cc(-c2ccccc2N)nc2ccccc12	0
COc1cc2c(cc1OC)C(C)N(C(=O)c1cc3c(Cl)nc4ccc(C)cc4c3s1)CC2 (stereo not drawn)	0
O=C1NC(=O)C(Cc2ccccc2)S1 (stereo not drawn)	78.7
CC(C)CCNC(=O)c1cc(Sc2ccc(F)cc2)nc2ccccc12	0
C=C(C)C(=O)Oc1ccc(NC(C)=O)cc1	0
NC(=O)C1CCN(C2CCN(C(=O)c3cccn4c(=O)c5ccc(Cl)cc5nc34)CC2)CC1	0
O=C1NC(=S)S/C1=C\c1ccccc1C(F)(F)F	0
O=C(Nc1nc2c(ccc3ccccc32)s1)C1CC1	0
CC1CCN(S(=O)(=O)c2ccc(NC(=O)/C=C/c3ccco3)cc2)CC1	0
C[C@@H]1CC2C3C[C@H](F)C4=CC(=O)C=CC4(C)C3(F)[C@@H](O)CC2(C)C1C(=O)COC(=O)C(C)(C)C (stereo partly drawn)	0
CN(C)c1ccc(C(=O)Nc2nc(-c3ccccc3)cs2)cc1	0
SMILES	VACV E9 pol inh
O=C(O)Cn1c2c(c3ccccc31)CSc1ccc(Cl)cc1-2	71
CCS(=O)(=O)N1CCN=C1SCc1ccc(C)cc1	0
O=C(CC1OC(=O)c2ccccc21)c1ccc(-n2ccnc2)cc1 (stereo not drawn)	0
O=C(Sc1ccc(Cl)cc1)c1cccnc1Oc1ccccc1	0
COc1cc2cc(C)nc(Cc3cccc4ccccc34)c2cc1OC	0
O=C(O)CCCc1ccc2ccc3cccc4ccc1c2c34	79.8
CNc1ccccc1C(C)(C)c1cc(-c2cccnc2)n[nH]1	0
Cc1ccccc1CNCCc1c[nH]c2ccccc12	0
O=C1CC(c2ccccc2)SC(c2ccccc2)C1 (stereo not drawn)	0
CSCCC1C(=O)N(N)C2(C)CC(C)(C)NC(=S)N12 (stereo not drawn)	0
O=C(NCc1ccc2c(c1)OCO2)C1(S(=O)(=O)c2ccc(Cl)cc2)CC1	0
O=C(Sc1ccc(Cl)cc1)c1ccc(-c2cccs2)s1	0
O=C(O)c1ccccc1NS(=O)(=O)/C=C/c1ccccc1	0
O=C(/C=C/c1ccco1)NCCc1ccccc1	0
O=C(Nc1c(F)cccc1Cl)N1CCOCC1	0
Cn1c(-c2ccc3nc(-c4ccc(N)cc4)[nH]c3c2)nc2cc(N)ccc21	0
O=C(Nc1ccccc1O)c1ccccc1	0
CCOc1cccc2sc(NC(=O)CC)nc12	87.3
CNCC(O)Cn1c2ccccc2c2ccccc21 (stereo not drawn)	77.6
Cc1ccn(C(=S)Nc2ccccc2)n1	0
O=C(Cc1cccc2ccccc12)N1CCN(Cc2ccccc2)CC1	0
CC(C)(C)OC(=O)N1CCN(CCNC(=O)c2ccc(Cl)cc2)CC1	0
CCC1CCCCN1C(=O)C1=CC(c2ccc(OC)cc2)=NS(=O)(=O)N1C (stereo not drawn)	0
CCOc1cccc2sc(NC(=O)c3ccccc3F)nc12	0
CC(Oc1ccc(-c2ccccc2)c(F)c1)c1ccnc(N)n1 (stereo not drawn)	0
SMILES	VACV E9 pol inh
Cc1ccc(C(=O)NCCN2CCCC2)cc1	0
CC1Cn2cc(C(=O)Nc3cccc(F)c3)c(=O)c3c(Cl)ccc(c32)O1 (stereo not drawn)	0
O=c1[nH]c(CCl)nc2scc(-c3ccccc3)c12	0
O=C(CCC(=O)c1ccccc1)NCc1ccccc1	67
COc1ccc(C(=O)CNC2=NCCC2)cc1	0
CCOc1ccc(NC(=O)c2sc(C)c(CC(=O)Nc3ccc(Cl)cc3)c2O)cc1	80.4
CCOC(=O)C1CCN(C(=O)COc2ccccc2)CC1	0
O=C(COC(=O)C1CC1)NCc1ccc(Cl)cc1	0
COc1ccccc1NC(=O)c1cc2ccccc2oc1=O	0
Cc1noc(CCn2c(=O)[nH]c3ccccc3c2=O)n1	0
O=C(/C=C/c1ccccc1)/C=C/c1ccco1	0
Cc1cc(N)cc2[nH]c(-c3ccc(N)cc3)nc12	59.5
O=S(=O)(/C=C/c1ccccc1)Nc1ccc(F)cc1	76.5
CCc1ccc(-n2c(N(C)Cc3ccccc3)nc3ccccc3c2=O)cc1	0
NS(=O)(=O)c1ccc(Cl)cc1Sc1ccccc1C(=O)O	0
O=C(Cc1ccccc1)c1ccccc1	0
Cc1nc2ccccc2c2oc(C(=O)NCCN(C)C3CCCCC3)cc12	46
N#C/C(=C\Nc1cccc(C(F)(F)F)c1)c1ccc(Cl)cc1	0
Cn1c2ccccc2c2nnc(SCCCC(=O)c3ccc4c(c3)OCCO4)nc21	0
CC1CC(C)(C)OC(C(C)(C)CN(C)C)O1 (stereo not drawn)	0
Oc1ccc(Cl)cc1Sc1cc(Cl)ccc1O	77.2
CCOC(=O)C(C)n1nc(C)c2sc3ccccc3c2c1=O (stereo not drawn)	0
O=C1CSC(=S)N1/N=C/c1cc(Br)cc(Br)c1O	80.6
CC(C)(C)c1csc(-c2ccc(-c3cccs3)s2)n1	0
COc1ccc2c(c1)oc(=O)c1ccccc12	0
SMILES	VACV E9 pol inh
c1ccc(-c2ccnc3nc(-n4cccc4)nn23)nc1	0
COc1cccc(CNC(=O)c2[nH]c3cc(C)ccc3c2Sc2ccc(Cl)cc2)c1OC	0
CC(=O)Nc1sc2c(c1C(c1ccccn1)N1CCN(CCO)CC1)CCCC2 (stereo not drawn)	0
COc1ccc(Nc2cc(C(F)(F)F)ccc2Cl)c(C(=O)O)c1	59.6
N#C/C(=C\C=C\c1ccccc1)c1nc2ccccc2c(=O)[nH]1	0
CCCCn1ccnc1C(=O)c1cc(F)c(F)c(F)c1F	0
N#CC1=C(N)n2c(nc3ccccc32)NC1c1ccc(Cl)cc1 (stereo not drawn)	0
Cn1c(C(C)(C)C)n[nH]c1=S	0
Cc1cc(N(C)Cc2ccccc2)nc2cc(O)ccc12	77.1
O=S(=O)(NC1CCCCCC1)c1ccc(F)c(F)c1	0
COc1ccc2c(C)cc(SCc3c(C)noc3C)nc2c1	0
O=C(O)c1cc(-c2ccco2)nc2ccc(Br)cc12	0
CC(C)N1CC2(c3ccccc3)CN(C(C)C)CC(c3ccccc3)(C1)C2O (stereo not drawn)	0
CCN1CCN(C(=O)c2cccc(Nc3nc4ccccc4n4nnnc34)c2)CC1	0
CCC(C(=O)O)n1nc(C)c2sc3ccccc3c2c1=O (stereo not drawn)	0
O=C(NN1C(=O)CSC1=S)c1ccccc1	0
Nc1nccc(-c2ccccc2OCc2ccc(Cl)cc2)n1	0
CCC(CO)NCC(O)Cn1c2ccccc2c2ccccc21 (stereo not drawn)	79.8
Cc1c(C#N)c(-c2ccccc2)nc2ccccc12	0
